Reference: PubChem BioAssay (NCI)
The panel holds about 79,000 compounds, 15% with a hit somewhere; the sample as a whole holds those more often. Values without a mark were called inactive. Calls of active or inactive are those of the source. Cut-off read from the data, not from the text of the source: active = growth inhibition above about 70%; inactive = the rest.

What was measured:
[1] = NCI Yeast Anticancer Drug Screen. Data for the rad50 strain (AID 155);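 note: 0% = growth of vehicle-only cultures of the same strain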; conditions: S. cerevisiae rad50 strain growth inhibition, stronger effect = higher value
Outline: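 Readout: growth inhibition relative to vehicle-treated cultures. Compound exposure was carried out in a genetically defined yeast strain deficient in DNA damage repair.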

[2] = NCI Yeast Anticancer Drug Screen. Data for the mec2-1 strain (AID 157); conditions: S. cerevisiae mec2-1 strain, stronger effect = higher value
Outline: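 Compounds were applied to mec2-1 yeast cells. Their growth was then compared with that of vehicle-treated cultures to give growth inhibition.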

[3] = NCI Yeast Anticancer Drug Screen. Data for the sgs1 mgt1 strain (AID 161);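 note: 0% = growth of cultures given vehicle only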; conditions: S. cerevisiae sgs1 mgt1 strain, stronger effect = higher value
Outline: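 Yeast cells carrying a defined DNA-repair defect were exposed to test compounds. Growth inhibition was measured relative to vehicle-treated controls.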

[4] = NCI Yeast Anticancer Drug Screen. Data for the cln2 rad14 strain (AID 165);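 note: 0% = growth equal to vehicle treated cultures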; conditions: S. cerevisiae cln2 rad14 strain, stronger effect = higher value
Outline: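 Strain: cln2 rad14 yeast, altered in cell cycle control and DNA damage repair. Read-out: growth inhibition vs vehicle.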

[5] = NCI Yeast Anticancer Drug Screen. Data for the bub3 strain (AID 167); conditions: S. cerevisiae bub3 mutant strain, stronger effect = higher value
Outline: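 Readout: yeast growth inhibition, expressed relative to vehicle-only wells. The test organism is a mutant strain from a panel with lesions in DNA repair or checkpoint genes.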

[6] = NCI Yeast Anticancer Drug Screen. Data for the mlh1 rad18 strain (AID 175); conditions: S. cerevisiae mlh1 rad18 strain growth inhibition, stronger effect = higher value
Outline: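 A repair-deficient yeast strain is exposed to test compound, and growth is scored relative to vehicle-treated controls.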

[7] = at 5.0 µM (retest, dose inferred, filed as 0.5)
[8] = at 50.0 µM (retest, dose inferred, filed as 5.0)

Row | SMILES | growth inhibition [1, 7] [%] | growth inhibition [1, 8] | growth inhibition ([1]; at 50.0 µM) | growth inhibition [2, 7] [%] | growth inhibition [2, 8] | growth inhibition ([2]; at 50.0 µM) | growth inhibition [3, 7] [%] | growth inhibition [3, 8] | growth inhibition ([3]; at 50.0 µM) | growth inhibition [4, 7] [%] | growth inhibition [4, 8] | growth inhibition ([4]; at 50.0 µM) | growth inhibition [5, 7] [%] | growth inhibition [5, 8] | growth inhibition ([5]; at 50.0 µM) | growth inhibition [6, 7] [%] | growth inhibition [6, 8] | growth inhibition ([6]; at 50.0 µM)
1 | COc1ccc(OC)c2c1C=C[C@H](C1(C)SCCS1)C2C(C)=O (some centres undefined) | 6 | 82% (active) | 74% (active) | -4 | 88% (active) | 82% (active) | 6 | 77% (active) | 80.7% (active) | 7 | 83% (active) | 72.3% (active) | -2 | 90% (active) | 76.5% (active) | -13 | 92% (active) | 77% (active)
2 | ON1CCc2c([nH]c3ccccc23)C1c1ccc(Cl)cc1 (centres undefined) | -8 | 93% (active) | 54.5% | -9 | 91% (active) | 34.4% | 1 | 98% (active) | 85.4% (active) | -8 | 88% (active) | 55.7% | -6 | 96% (active) | 40.1% | -2 | 96% (active) | 79.2% (active)
3 | Clc1ccc(-c2nnn3ccccc23)cc1 | 4 | 8% | 95.3% (active) | 12 | 9% | 93.5% (active) | -3 | 12% | 95.8% (active) | 4 | 10% | 28.6% | 2 | 5% | 91.7% (active) | 13 | 51% | 94.1% (active)
4 | CC(C)(C)c1cc(Nc2ccc([N+](=O)[O-])cc2[N+](=O)[O-])cc(C(C)(C)C)c1O | 4 | 99% (active) | -14.9% | 7 | 100% (active) | 14.3% | 6 | 99% (active) | 10.4% | -1 | 99% (active) | -45.6% | 8 | 99% (active) | -0.9% | -1 | 99% (active) | 8.45%
5 | COc1ccc(/C(Cl)=C(/c2ccc(O)cc2)c2ccc(OCCN(C)C)cc2)cc1 | 40 | 40% | 91.8% (active) | 32 | 32% | 87.7% (active) | 42 | 42% | 92.3% (active) | 34 | 34% | 89.3% (active) | 26 | 26% | 88.6% (active) | 27 | 27% | 88.8% (active)
6 | FC(F)(F)c1ccc(Cl)c(NC(=S)SC2CCCCC2)c1 | 5 | 95% (active) | 98.5% (active) | 0 | 97% (active) | 99.2% (active) | 7 | 99% (active) | 99.3% (active) | -30 | 88% (active) | 98.5% (active) | 0 | 98% (active) | 98.8% (active) | 7 | 97% (active) | 98.4% (active)
7 | ClC/C=C/c1ccccc1 | 2 | 31% | 68.8% | -1 | 11% | 16.9% | 3 | 15% | 61% | 6 | 1% | -7.2% | 7 | 20% | 37.1% | 3 | 18% | 62.6%
8 | COC(=O)C1=C(C(=O)OC)C2(C)OC1C(=O)C21CC1 (centres undefined) | 15 | 85% (active) | 88.3% (active) | 18 | 94% (active) | 84.6% (active) | 23 | 94% (active) | 86.8% (active) | 6 | 70% (active) | 76.2% (active) | 20 | 91% (active) | 93.6% (active) | 18 | 94% (active) | 94.5% (active)
